Screens (PubChem)
An excerpt weighted towards active compounds, which were near 17% of everything screened.
HT1080-NT tox = kills 2HG-producing HT-1080-NT fibrosarcoma cells. actives 1.6% (n = 360,000). Potency, µM (doses to about 46.1 µM), for inactives: top-dose activity, negative = less viability, actives largely listed as cytotoxic. AID 686970. HT-1080-NT fibrosarcoma viability, CellTiter-Glo ATP luminescence, 48 h;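 also: NT is the 2HG producing partner of a matched IDH1 knockdown line; 0% = DMSO-treated cells and -100% = media-only wells without cells; nearly all actives have a fitted effect of over 55% in size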
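Viability of the 2HG-overproducing fibrosarcoma line after 48 hours of compound exposure at 37 degrees C was determined by luminescence with CellTiter-Glo, and concentration-effect curves were then fitted and categorized.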
HepG2 tox = kills HepG2 cells in TGF-b inhibitor counter-screen; HepG2 CAGA-GFP viability, ATP luminescence, 18 h; AID 588856; actives 0.76% (n = 410,000); Potency, µM (series often up to 46.1 µM), for the others: at the highest dose activity change, negative = cytotoxicity, hits mostly cytotoxic
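HepG2 CAGA-GFP cells (1000/well, DMEM with 1% FBS) received compound, then TGF-beta at 500 pg/mL final, and were incubated 18 hours at 37 degrees C. Viability was read by CellTiter-Glo luminescence. Media-only wells were set as complete cell-killing and DMSO as no toxicity.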
TGFb SMAD3 inh = inhibitors of TGF-b signaling. Potency, µM (series often up to 46.1 µM), without a hit: at the highest dose activity, negative = inhibition, actives largely listed as inhibitors. actives 1.2% (n = 410,000). AID 588855. HepG2 CAGA-GFP TGF-b/SMAD3 reporter, GFP fluorescence, 18 h; TGF-beta stimulated, 500 pg/mL final; also: % is scaled to controls: 0 for no effect and ±100 for the full control effect; nearly all actives have a fitted effect of over 65% in size
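HEPG2 CAGA-GFP cells (1000/well, DMEM with 1% FBS) were pre-incubated 2 h at 37 degrees C, given compound by pin tool, then stimulated with TGF-beta at 500 pg/mL final for 18 h before per-cell GFP fluorescence imaging.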
TDP1 cell noCPT = qHTS for Inhibitors of human tyrosyl-DNA phosphodiesterase 1 (TDP1): qHTS in cells in absence of CPT; DT40 Tdp1-/- hTDP1 cells, no CPT, ATP luminescence, 48 h; Potency, µM (titrated, usually from 46.2 µM), for inactives: at the highest dose activity change, negative = growth inhibition, actives largely listed as inhibitors; actives 15% (n = 420,000); AID 686978, 2013; also: % is scaled to controls: 0 for no effect and ±100 for the full control effect; nearly all actives have a fitted effect of over 55% in size
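Growth of hTDP1-complemented DT40 Tdp1-knockout cells is measured by ATP luminescence after at least 48 hr compound exposure at 37 °C, with DMSO substituting for the 20 nM CPT used in the parallel screen.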
HT1080 IDH1KD tx = kills HT-1080 cells with IDH1 knockdown; actives 2% (n = 360,000); AID 686971; HT-1080 IDH1 knockdown viability, ATP luminescence, 48 h; Potency, µM (doses to about 46.1 µM), inactives show at the highest dose activity, negative = toxicity, hits mostly cytotoxic;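 also: 0% = DMSO wells and -100% = cell-free medium wells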
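Assay cells: HT-1080 with IDH1 knockdown, 750 per well, RPMI/5% FBS. Exposure: 48 h at 37 °C following 2 h pre-incubation. Read: CellTiter-Glo luminescence; fitted concentration-response, curve class assigned.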
TDP1 cell CPT = growth inhibition of DT40 Tdp1-/-;hTDP1 cells with camptothecin (screen for TDP1 inhibitors); chicken DT40 Tdp1-/-;hTDP1 cells + 20 nM CPT, ATP luminescence, 48 h; Potency, µM (doses to about 46.2 µM), for the others: at the highest dose activity change, negative = growth inhibition, most hits filed as inhibitors; actives 12% (n = 420,000); also: % is scaled to controls: 0 for no effect and ±100 for the full control effect; nearly all actives have a fitted effect of over 55% in size
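Chicken DT40 Tdp1-/- cells complemented with human TDP1, 400 cells/well, exposed to compounds plus 20 nM camptothecin for at least 48 h at 37 C; viability read as ATP content by CellTiter-Glo luminescence.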
Numbers without * were called inactive; u = inconclusive; x = no result given; [ ] = another dose, or the depositor's remark. Calls follow the shape of the dose curve; as a rule, active = well fitted curve in the direction sought with a large enough effect; inconclusive = small, poorly fitted or top-dose-only effect, or another doubt; inactive = no such curve, though single readings can be large; an effect the other way counts as inactive or inconclusive. Potency is read from the fitted curve at half-maximal effect.

SMILES | HT1080-NT tox | HepG2 tox | TGFb SMAD3 inh | TDP1 cell noCPT | HT1080 IDH1KD tx | TDP1 cell CPT
COCCCNC(=O)c1sc2ncccc2c1-n1cccc1 | x | 9% | 6% | -28% | x | -27%
COc1ccc(C2Nc3ccccc3C(=O)N2Cc2ccccc2)cc1COc1ccccc1F (stereo unspecified) | x | 1% | 19% | 14µM* | x | u
O=C(COC(=O)CCOc1ccccc1)Nc1ncc(Cl)cc1Cl | 13% | -49% | 6% | 14% | 10% | -3%
COc1cc(OC)c(NC(=O)CCNS(=O)(=O)c2ccc3c(c2)CC(C)N3C(C)=O)cc1Cl (stereo unspecified) | 4% | 1% | u | 22% | 7% | 19%
CCC(=O)N1CCc2cc(S(=O)(=O)N3CCN(c4ccccc4)CC3)ccc21 | 5% | 10% | 11% | 5% | -1% | -9%
COc1cccc(NC(=O)c2nn(-c3ccc(C)cc3)c(=O)n(C)c2=O)c1 | x | 5% | 14% | 15µM* | x | u
CCOC(=O)c1c(CN2CCOCC2)n(-c2ccccc2)c2cc(Br)c(OC)cc12 | -17% | -6% | u | 21µM* | u | 16µM*
C=CCNc1nc2cc(-c3ccc(C(=O)N4CCOCC4)cc3)sc2c(=O)n1C | u | -6% | 49% | u | u | 16µM*
Cn1c(=O)[nH]c(=O)c2c1nc(CN1CCN(c3cccc(Cl)c3)CC1)n2Cc1ccccc1Cl | 7% | 0% | u | 15µM* | 0% | u
Cc1ccc(S(=O)(=O)Nc2ccc3cn[nH]c3c2)cc1 | -5% | -40% | 14% | u | -13% | -2%
COC(=O)c1ccc2c(c1)N(Cc1cc(C)ccc1C)C(=O)c1ccccc1S2(=O)=O | x | -14% | u | u | x | u
O=C(CCC(=O)Nc1ccc(Br)cc1)N/N=C/c1ccccc1O | 10µM* | -16% | -2% | 6.5µM* | 13µM* | u
CC(=O)Nc1cccc(C(=O)OCC(=O)Nc2ccc(Cl)cn2)c1 | 5% | 0% | 5% | -18% | 3% | -12%
O=C(O)c1ccccc1C(=O)Nc1ccc(S(=O)(=O)NC2CCCCC2)cc1 | 8% | -2% | u | -4% | 10% | -6%
CC(C)c1ccc(CNc2nc(-c3ccco3)nn2S(=O)(=O)c2ccccc2)cc1 | x | -15% | 0% | u | x | 23µM*
Cc1cc(C)nc(NCc2ccc(Cl)cc2)n1 | -16% | -25% | 1% | -19% | -1% | -1%
COc1ccc(CNC(=O)C2CCCN(C(=O)c3cnn(-c4ccc(F)cc4)c3-n3cccc3)C2)cc1 (stereo unspecified) | x | -6% | -4% | x | x | x
Cc1ccc(C)c(NC(=S)c2nc3ccccc3s2)c1 | -9% | -10% | -6% | u | -8% | 26µM*
CC1CCN(S(=O)(=O)c2ccc3c(c2)c(=O)c(C(=O)NCc2ccco2)cn3C)CC1 | -15% | -55% | -2% | 21µM* | -18% | 21µM*
COc1ccccc1NC(=O)c1ccc(CN2C(=O)C(C)=C(c3ccc(C)c(C)c3)S2(=O)=O)cc1 | x | -18% | 3% | u | x | u
O=C(N/N=C/c1ccc(F)cc1)c1sccc1OCc1ccc(F)cc1 | 13µM* | -28% | -7% | 18µM* | 16µM* | 16µM*
O=C(CN1Cc2ccccc2OC(c2ccccc2)C1)NCc1cccnc1 (stereo unspecified) | x | x | x | u | x | -1%[9.04 µM]
COC(=O)c1nccnc1N | 7% | 1% | -9% | 0% | 10% | 8%
